Reference: PubChem BioAssay (EPA / NIEHS)
Records with an inconclusive call do not appear. Active and inactive are the calls of the source. The calls were made as follows, unless noted: active = hit-call score of the fitted dose curve at least 0.9, where 1 is the maximum; inactive = score below 0.9.

Columns and labels:
[1] = ATG_NF_kB_CIS: Attagene CIS-FACTORIAL HepG2 Assay for human Nuclear Factor Kappa B (NF-kB) (AID 2282991); conditions: HepG2 Attagene cis-factorial NF-kB reporter mRNA; actives raise or lower the signal
How it was run: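 Multiplexed cis-reporter assay in transiently transfected HepG2. 24 h treatment; RNA isolated, RT-PCR, labelled fragments resolved by CE. DMSO baseline.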

[2] = ATG_NRF2_ARE_CIS: Attagene CIS-FACTORIAL HepG2 Assay for human Nuclear Factor Erythroid 2 Related Factor 2 (NFR2) response to Antioxidant Response Elements (ARE) (AID 2282992); conditions: HepG2 Attagene ARE/NRF2 reporter, transcription factor activity; actives raise or lower the signal
How it was run: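 Endogenous transcription factor activity read out as reporter transcript levels (RT-PCR plus capillary electrophoresis, fluorescence) in transiently transfected HepG2 cells. Measured at 24 h after dosing; gain or loss of signal fitted versus DMSO.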

[3] = ATG_Oct_MLP_CIS: Attagene CIS-FACTORIAL HepG2 Assay for human Octamer-Binding Transcription Factor (Oct) (AID 2282993); conditions: HepG2 Attagene cis-factorial Oct reporter, mRNA; actives raise or lower the signal
How it was run: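 HepG2 cells transiently transfected with cis-element-driven reporter transcription units (endogenous TF activity); 24 h compound exposure. Reporter mRNA quantified by RT-PCR, 6-FAM labelling, HpaI digestion and capillary electrophoresis; bidirectional fit versus DMSO baseline.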

[4] = target: Cellular tumor antigen p53 (Homo sapiens) (UniProt P04637); assay: ATG_p53_CIS: Attagene CIS-FACTORIAL HepG2 Assay for human p53 Transcription Factor (AID 2282994); conditions: HepG2 p53 cis-element reporter, Attagene mRNA; actives raise or lower the signal
How it was run: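 Endogenous p53 activity read in transiently transfected HepG2 from a cis-element-driven reporter transcript after 24 h exposure. RNA reverse-transcribed, PCR-amplified, fluorescently labelled and sized by capillary electrophoresis; gain or loss fitted against DMSO baseline.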

[5] = BSK_3C_uPAR: BioMAP Diversity Plus: 3C Assay for Urokinase-type plasminogen activator receptor (uPAR) Biomarker Activity (AID 2282998); conditions: BioMAP 3C HUVEC, uPAR biomarker ELISA; actives raise or lower the signal
How it was run: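 Primary human umbilical vein endothelial cells, 3C system; surface uPAR measured by ELISA 24 h after dosing. Cytotoxicity via SRB total protein in parallel cultures; bidirectional fit against DMSO.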

[6] = BSK_4H_Eotaxin3: BioMAP Diversity Plus: 4H Assay for Eotaxin 3 Biomarker Activity (AID 2283000); conditions: primary human endothelial cells (HUVEC); actives raise or lower the signal;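 also: CCL26 protein level quantified by ELISA in parallel with SRB cytotoxicity check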
How it was run: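 HUVEC, 24 h post-dose, ELISA for Eotaxin-3/CCL26. Gain or loss of signal fitted bidirectionally vs DMSO baseline.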

[7] = read-out: Intercellular Adhesion Molecule 1 (ICAM1), ICAM1 (gene 3383); assay: BSK_3C_ICAM1: BioMAP Diversity Plus: 3C Assay for Intercellular Adhesion Molecule 1 (ICAM1) Biomarker Activity (AID 2283003); conditions: primary human endothelial cells (HUVEC); actives raise or lower the signal
How it was run: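 ELISA read-out of ICAM-1; HUVEC (primary human), 3C system, 24 h post-dosing; bidirectional fit vs DMSO baseline.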

[8] = BSK_3C_Proliferation: Cell Proliferation Assessment in the BioMAP Diversity Plus: 3C Assay (AID 2283006); conditions: primary human endothelial cells (HUVEC);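 as to AC50: potency may reflect either rise or fall in cell number versus DMSO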
How it was run: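 HUVEC, sub-confluent; 48 h chemical exposure; 10% TCA fix, 0.1% SRB stain, A560 total protein. Gain or loss of signal fitted both directions vs DMSO control.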

[9] = target: Peroxisome proliferator-activated receptor gamma (Homo sapiens) (UniProt P37231); assay: ATG_PPARg_TRANS: Attagene TRANS-FACTORIAL HepG2 Assay for human Peroxisome Proliferator-activated Receptor-gamma (PPARg) (AID 2283007; active = hit-call score of the fitted dose curve at least 0.9, where 1 is the maximum)
How it was run: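 Human hepatoma HepG2, transient MRTU transfection, 24 h treatment. mRNA reporter signal by RT-PCR plus capillary electrophoresis, fluorescence detection; fitted for increase over DMSO negative control.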

[10] = target: Nuclear receptor subfamily 1 group I member 2 (Homo sapiens) (UniProt O75469); assay: ATG_PXR_TRANS: Attagene TRANS-FACTORIAL HepG2 Assay for human Pregnane X Receptor (PXR) (AID 2283008; active = hit-call score of the fitted dose curve at least 0.9, where 1 is the maximum)
How it was run: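 Transactivation by exogenous PXR–GAL4 fusion measured as reporter transcript induction after 24 h compound treatment of transfected human HepG2 cells. Read-out via RT-PCR and capillary electrophoresis of labelled fragments, fitted upward relative to DMSO.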

[11] = target: human Retinoic Acid Receptor gamma (RARg), RARG (gene 5916) (UniProt P13631); assay: ATG_RARg_TRANS: Attagene TRANS-FACTORIAL HepG2 Assay for human Retinoic Acid Receptor gamma (RARg) (AID 2283009; active = hit-call score of the fitted dose curve at least 0.9, where 1 is the maximum)
How it was run: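 Readout: reporter transcript levels via RT-PCR, 6-FAM primer-extension labelling, HpaI digestion and capillary electrophoresis. Cells: HepG2 carrying transfected RARg-GAL4 chimera plus UAS reporter set. Dosing 24 h; DMSO negative control.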

[12] = target: human RAR-related Orphan Receptor beta (RORb), RORB (gene 6096) (UniProt Q92753); assay: ATG_RORb_TRANS: Attagene TRANS-FACTORIAL HepG2 Assay for human RAR-related Orphan Receptor beta (RORb) (AID 2283010; active = hit-call score of the fitted dose curve at least 0.9, where 1 is the maximum)
How it was run: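 HepG2, transient MRTU transfection (GAL4-UAS reporters, exogenous NR-Gal4 chimeras); 24 h compound exposure; total RNA → RT-PCR → 6-FAM primer extension → HpaI digest → CE fluorescence. Positive direction vs DMSO baseline.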

[13] = target: human RAR-related Orphan Receptor gamma (RORg), RORC (gene 6097) (UniProt P51449); assay: ATG_RORg_TRANS: Attagene TRANS-FACTORIAL HepG2 Assay for human RAR-related Orphan Receptor gamma (RORg) (AID 2283011; active = hit-call score of the fitted dose curve at least 0.9, where 1 is the maximum)
How it was run: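 Readout: reporter transcript induction (RT-PCR, fluorescent primer extension, capillary electrophoresis) after 24 h compound exposure of transiently transfected HepG2 cells carrying a RORg-Gal4 chimera and GAL4-UAS reporters; DMSO served as baseline, with increasing signal fitted.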

[14] = target: human Retinoid X Receptor beta (RXRb), RXRB (gene 6257) (UniProt P28702); assay: ATG_RXRb_TRANS: Attagene TRANS-FACTORIAL HepG2 Assay for human Retinoid X Receptor beta (RXRb) (AID 2283013; active = hit-call score of the fitted dose curve at least 0.9, where 1 is the maximum)
How it was run: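 Read-out: reporter mRNA induction via RT-PCR plus capillary electrophoresis fluorescence, analysed as signal increase relative to DMSO. Cells were human HepG2, transiently transfected with GAL4-UAS reporter constructs and chimeric receptor-Gal4 fusions, dosed for 24 h.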

[15] = target: human Thyroid Receptor alpha (THRa1), THRA (gene 7067) (UniProt P10827); assay: ATG_THRa1_TRANS: Attagene TRANS-FACTORIAL HepG2 Assay for human Thyroid Receptor alpha (THRa1) (AID 2283014; active = hit-call score of the fitted dose curve at least 0.9, where 1 is the maximum)
How it was run: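 HepG2 cells transiently transfected with multiplexed GAL4-UAS reporter units for exogenous chimeric THRa1-Gal4; reporter mRNA measured 24 h after dosing by RT-PCR, 6-FAM labelling, HpaI digestion and capillary electrophoresis. Gain-of-signal fitted versus DMSO baseline.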

[16] = BSK_3C_TissueFactor: BioMAP Diversity Plus: 3C Assay for Tissue Factor Biomarker Activity (AID 2282997); conditions: BioMAP 3C HUVEC, tissue factor biomarker readout; actives raise or lower the signal
How it was run: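 Readout: Tissue Factor ELISA. Cells: human primary umbilical vein endothelium. Time: 24 h after dosing. Analysis: bidirectional fit, DMSO baseline.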

[17] = BSK_3C_VCAM1: BioMAP Diversity Plus: 3C Assay for Vascular cell adhesion molecule 1 (VCAM1) Biomarker Activity (AID 2282999); conditions: BioMAP 3C HUVEC, VCAM1 ELISA, cytokine-stimulated; actives raise or lower the signal
How it was run: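 Vascular primary endothelium (human umbilical vein) was exposed to chemicals and assayed 24 h later. VCAM-1 levels came from ELISA, with DMSO serving as baseline for bidirectional fitting.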

[18] = target: human Peroxisome Proliferator-activated Receptor delta (PPARd), PPARD (gene 5467) (UniProt Q03181); assay: ATG_PPARd_TRANS: Attagene TRANS-FACTORIAL HepG2 Assay for human Peroxisome Proliferator-activated Receptor delta (PPARd) (AID 2283002; active = hit-call score of the fitted dose curve at least 0.9, where 1 is the maximum)
How it was run: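 Measured quantity: GAL4-UAS reporter transcript induction in HepG2 after 24 h chemical dosing, with NR-Gal4 chimeras supplied by transient transfection. Detection by RT-PCR and capillary electrophoresis; upward fit against DMSO.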

[19] = target: Retinoic acid receptor RXR-alpha (Homo sapiens) (UniProt P19793); assay: ATG_RXRa_TRANS: Attagene TRANS-FACTORIAL HepG2 Assay for human Retinoid X Receptor alpha (RXRa) (AID 2283012; active = hit-call score of the fitted dose curve at least 0.9, where 1 is the maximum)
How it was run: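 Read-out: fluorescent reporter-transcript fragments quantified by capillary electrophoresis after RT-PCR. Transiently transfected HepG2 cells carrying GAL4-UAS reporters and NR-GAL4 chimeras were exposed to chemical for 24 h; activity scored as increase over DMSO.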

[20] = target: human Peroxisome Proliferator-activated Receptor alpha (PPARa), PPARA (gene 5465) (UniProt Q07869); assay: ATG_PPARa_TRANS: Attagene TRANS-FACTORIAL HepG2 Assay for human Peroxisome Proliferator-activated Receptor alpha (PPARa) (AID 2283001; active = hit-call score of the fitted dose curve at least 0.9, where 1 is the maximum;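 also: potency for gain of reporter signal over DMSO so agonist or activator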)
How it was run: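 Exposure: 24 h, transiently transfected HepG2 cells. Endpoint: GAL4-UAS reporter mRNA, RT-PCR with capillary electrophoresis fluorescence. Baseline: DMSO; increases fitted.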

Measured: AC50

human Thyroid Receptor alpha (THRa1), THRA (gene 7067), sequence (P10827 whole entry, looked up, the tested form may be a part): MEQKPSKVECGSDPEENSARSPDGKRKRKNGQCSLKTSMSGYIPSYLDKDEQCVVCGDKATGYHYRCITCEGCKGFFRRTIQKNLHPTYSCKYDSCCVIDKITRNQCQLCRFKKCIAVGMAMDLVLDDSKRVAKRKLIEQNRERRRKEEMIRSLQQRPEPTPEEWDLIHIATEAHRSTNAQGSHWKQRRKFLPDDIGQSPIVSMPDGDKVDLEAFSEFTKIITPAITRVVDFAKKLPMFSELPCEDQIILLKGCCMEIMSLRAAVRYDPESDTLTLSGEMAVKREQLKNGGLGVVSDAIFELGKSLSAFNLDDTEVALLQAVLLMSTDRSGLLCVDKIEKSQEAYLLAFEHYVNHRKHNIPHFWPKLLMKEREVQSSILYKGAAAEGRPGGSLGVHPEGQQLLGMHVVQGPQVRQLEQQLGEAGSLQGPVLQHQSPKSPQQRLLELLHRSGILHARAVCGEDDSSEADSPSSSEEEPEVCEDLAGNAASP
Peroxisome proliferator-activated receptor gamma (Homo sapiens), sequence (P37231 whole entry, looked up): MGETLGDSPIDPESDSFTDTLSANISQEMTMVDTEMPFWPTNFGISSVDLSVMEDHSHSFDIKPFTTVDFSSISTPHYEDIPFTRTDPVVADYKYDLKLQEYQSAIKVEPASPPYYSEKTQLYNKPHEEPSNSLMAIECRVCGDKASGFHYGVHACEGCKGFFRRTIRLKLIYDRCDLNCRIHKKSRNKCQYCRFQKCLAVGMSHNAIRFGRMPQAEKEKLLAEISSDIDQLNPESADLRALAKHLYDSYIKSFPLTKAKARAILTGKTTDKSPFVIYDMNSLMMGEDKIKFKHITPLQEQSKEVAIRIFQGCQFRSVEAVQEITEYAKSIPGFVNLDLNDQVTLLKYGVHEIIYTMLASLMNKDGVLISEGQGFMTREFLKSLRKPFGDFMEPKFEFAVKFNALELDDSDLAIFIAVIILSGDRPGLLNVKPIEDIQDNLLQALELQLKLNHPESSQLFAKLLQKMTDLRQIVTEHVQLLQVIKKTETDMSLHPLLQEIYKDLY
Nuclear receptor subfamily 1 group I member 2 (Homo sapiens), sequence (O75469 whole entry, looked up, the tested form may be a part): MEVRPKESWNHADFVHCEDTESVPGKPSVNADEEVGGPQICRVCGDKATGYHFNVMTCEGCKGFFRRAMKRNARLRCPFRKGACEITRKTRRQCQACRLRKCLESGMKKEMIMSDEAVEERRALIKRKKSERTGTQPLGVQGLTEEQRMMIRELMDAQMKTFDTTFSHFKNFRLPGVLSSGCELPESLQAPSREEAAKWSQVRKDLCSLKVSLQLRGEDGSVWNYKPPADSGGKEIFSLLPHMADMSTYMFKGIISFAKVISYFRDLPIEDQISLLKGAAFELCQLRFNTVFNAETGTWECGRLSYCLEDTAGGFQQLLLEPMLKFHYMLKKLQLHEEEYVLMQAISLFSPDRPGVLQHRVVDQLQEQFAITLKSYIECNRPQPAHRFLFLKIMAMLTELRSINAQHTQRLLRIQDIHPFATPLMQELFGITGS
Cellular tumor antigen p53 (Homo sapiens), sequence (P04637 whole entry, looked up): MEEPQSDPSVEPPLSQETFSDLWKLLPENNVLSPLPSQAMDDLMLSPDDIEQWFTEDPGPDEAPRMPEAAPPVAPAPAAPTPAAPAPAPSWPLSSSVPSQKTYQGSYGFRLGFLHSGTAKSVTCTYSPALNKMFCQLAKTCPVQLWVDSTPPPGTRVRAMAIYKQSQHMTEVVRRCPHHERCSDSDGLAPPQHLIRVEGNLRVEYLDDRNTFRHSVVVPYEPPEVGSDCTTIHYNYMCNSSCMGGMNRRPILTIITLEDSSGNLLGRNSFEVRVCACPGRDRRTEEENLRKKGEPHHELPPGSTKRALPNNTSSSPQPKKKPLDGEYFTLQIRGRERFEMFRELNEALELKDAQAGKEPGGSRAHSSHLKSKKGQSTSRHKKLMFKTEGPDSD
human Retinoid X Receptor beta (RXRb), RXRB (gene 6257), sequence (P28702 whole entry, looked up, the tested form may be a part): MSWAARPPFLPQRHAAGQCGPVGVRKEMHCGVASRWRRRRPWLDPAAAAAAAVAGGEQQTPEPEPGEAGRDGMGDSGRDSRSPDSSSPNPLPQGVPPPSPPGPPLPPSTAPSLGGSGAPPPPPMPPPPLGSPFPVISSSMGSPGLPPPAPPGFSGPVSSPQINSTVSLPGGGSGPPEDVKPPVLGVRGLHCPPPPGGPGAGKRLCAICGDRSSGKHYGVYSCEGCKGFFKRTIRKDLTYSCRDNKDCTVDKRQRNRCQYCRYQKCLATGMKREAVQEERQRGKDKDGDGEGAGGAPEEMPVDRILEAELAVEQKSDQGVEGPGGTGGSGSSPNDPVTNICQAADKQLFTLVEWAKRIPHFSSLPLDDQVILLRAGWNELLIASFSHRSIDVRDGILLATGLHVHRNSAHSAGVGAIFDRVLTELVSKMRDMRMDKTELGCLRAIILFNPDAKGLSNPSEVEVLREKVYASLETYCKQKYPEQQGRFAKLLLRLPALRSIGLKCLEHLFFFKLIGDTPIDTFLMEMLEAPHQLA
Retinoic acid receptor RXR-alpha (Homo sapiens), sequence (P19793 whole entry, looked up, the tested form may be a part): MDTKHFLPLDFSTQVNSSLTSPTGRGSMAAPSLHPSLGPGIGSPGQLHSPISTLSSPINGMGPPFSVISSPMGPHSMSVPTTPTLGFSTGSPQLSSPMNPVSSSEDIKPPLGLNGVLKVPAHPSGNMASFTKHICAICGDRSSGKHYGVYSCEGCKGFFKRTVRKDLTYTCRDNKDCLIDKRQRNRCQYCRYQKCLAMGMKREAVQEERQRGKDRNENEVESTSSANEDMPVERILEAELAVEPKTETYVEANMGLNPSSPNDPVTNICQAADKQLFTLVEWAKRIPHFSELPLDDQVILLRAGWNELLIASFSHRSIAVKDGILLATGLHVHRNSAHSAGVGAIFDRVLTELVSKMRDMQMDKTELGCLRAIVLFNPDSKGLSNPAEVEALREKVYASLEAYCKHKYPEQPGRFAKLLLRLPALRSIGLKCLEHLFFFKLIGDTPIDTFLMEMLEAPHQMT
human Retinoic Acid Receptor gamma (RARg), RARG (gene 5916), sequence (P13631 whole entry, looked up, the tested form may be a part): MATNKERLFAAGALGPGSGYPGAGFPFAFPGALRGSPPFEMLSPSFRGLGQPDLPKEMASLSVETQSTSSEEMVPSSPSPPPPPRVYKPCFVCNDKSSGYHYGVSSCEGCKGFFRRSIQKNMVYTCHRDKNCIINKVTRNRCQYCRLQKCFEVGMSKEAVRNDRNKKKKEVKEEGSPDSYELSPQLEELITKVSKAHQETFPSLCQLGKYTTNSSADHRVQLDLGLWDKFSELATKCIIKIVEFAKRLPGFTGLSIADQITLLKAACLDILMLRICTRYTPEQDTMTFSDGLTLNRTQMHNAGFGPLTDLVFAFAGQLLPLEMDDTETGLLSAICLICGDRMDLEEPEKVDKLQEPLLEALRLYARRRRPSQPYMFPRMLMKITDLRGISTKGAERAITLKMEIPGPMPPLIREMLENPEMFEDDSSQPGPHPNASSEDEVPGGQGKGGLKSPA
human RAR-related Orphan Receptor gamma (RORg), RORC (gene 6097), sequence (P51449 whole entry, looked up, the tested form may be a part): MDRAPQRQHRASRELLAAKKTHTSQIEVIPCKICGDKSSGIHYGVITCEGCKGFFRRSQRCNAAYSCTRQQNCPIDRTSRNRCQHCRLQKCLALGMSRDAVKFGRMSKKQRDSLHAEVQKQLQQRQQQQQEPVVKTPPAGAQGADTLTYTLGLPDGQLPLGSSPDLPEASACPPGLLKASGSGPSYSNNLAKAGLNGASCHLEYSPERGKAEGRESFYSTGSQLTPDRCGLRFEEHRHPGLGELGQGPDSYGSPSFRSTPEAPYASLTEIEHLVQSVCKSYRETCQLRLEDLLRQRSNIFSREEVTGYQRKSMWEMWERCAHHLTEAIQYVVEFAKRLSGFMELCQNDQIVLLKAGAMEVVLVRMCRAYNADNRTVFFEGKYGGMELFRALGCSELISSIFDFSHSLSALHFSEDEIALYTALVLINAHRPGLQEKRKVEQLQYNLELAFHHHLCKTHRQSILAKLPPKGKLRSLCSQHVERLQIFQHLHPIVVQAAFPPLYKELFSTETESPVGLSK
human RAR-related Orphan Receptor beta (RORb), RORB (gene 6096), sequence (Q92753 whole entry, looked up, the tested form may be a part): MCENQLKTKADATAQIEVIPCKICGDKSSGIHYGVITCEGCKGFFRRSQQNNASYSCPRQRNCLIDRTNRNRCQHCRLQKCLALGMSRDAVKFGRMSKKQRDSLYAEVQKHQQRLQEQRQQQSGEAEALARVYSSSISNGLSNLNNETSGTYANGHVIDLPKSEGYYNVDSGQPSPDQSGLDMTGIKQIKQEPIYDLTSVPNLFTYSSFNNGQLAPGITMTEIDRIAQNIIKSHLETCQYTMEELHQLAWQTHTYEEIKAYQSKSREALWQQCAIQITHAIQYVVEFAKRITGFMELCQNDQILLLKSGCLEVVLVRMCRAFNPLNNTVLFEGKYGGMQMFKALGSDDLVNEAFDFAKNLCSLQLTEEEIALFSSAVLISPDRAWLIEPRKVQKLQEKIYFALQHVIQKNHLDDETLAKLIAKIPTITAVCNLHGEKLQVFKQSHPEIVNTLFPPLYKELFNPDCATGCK
human Peroxisome Proliferator-activated Receptor alpha (PPARa), PPARA (gene 5465), sequence (Q07869 whole entry, looked up, the tested form may be a part): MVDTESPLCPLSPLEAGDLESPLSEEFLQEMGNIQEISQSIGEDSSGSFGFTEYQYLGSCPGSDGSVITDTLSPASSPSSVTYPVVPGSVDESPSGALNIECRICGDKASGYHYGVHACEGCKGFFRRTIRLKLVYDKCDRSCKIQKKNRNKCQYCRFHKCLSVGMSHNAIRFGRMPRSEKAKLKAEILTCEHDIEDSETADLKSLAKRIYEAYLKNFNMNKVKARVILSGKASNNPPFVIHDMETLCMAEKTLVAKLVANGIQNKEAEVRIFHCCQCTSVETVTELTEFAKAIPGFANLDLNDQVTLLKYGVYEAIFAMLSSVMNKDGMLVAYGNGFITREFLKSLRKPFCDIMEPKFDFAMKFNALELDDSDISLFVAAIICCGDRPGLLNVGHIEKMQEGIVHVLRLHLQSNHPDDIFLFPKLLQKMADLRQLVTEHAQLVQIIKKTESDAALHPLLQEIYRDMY

CC(C)(O)c1coc(S(=O)(=O)NC(=O)Nc2c3c(cc4c2CCC4)CCC3)c1
active: [9] 44.9 µM | [10] 19.3 µM
not listed: [16] | [17] | [18] | [19] | [20]
inactive: all other assays above

CN(C)c1ccc(N=NS(=O)(=O)O)cc1
active: [2] 54 µM | [3] 130 µM | [16] 5.79 µM | [17] 6.47 µM
not listed: [1] | [9] | [11] | [12] | [13] | [20]
inactive: all other assays above

Cn1c(=O)cc(Oc2ccc(F)cc2F)c2cnc(NCC(C)(C)O)nc21
active: [4] 41.7 µM | [16] 1.4 µM | [9] 6.3 µM
inactive: [2] | [3] | [5] | [6] | [7] | [8] | [19] | [14] | [15]

CCOC(=O)c1ccc(C2CCC(NC[C@H](O)COc3ccc(O)c(NS(C)(=O)=O)c3)CC2)cc1 (some centres undefined)
active: [3] 49.2 µM | [4] 50 µM | [5] 31.2 µM | [20] 54.8 µM | [8] 28.1 µM | [10] 33 µM | [19] 54.3 µM
inactive: [2] | [16] | [6] | [7] | [9] | [11]
